Screening results deposited in PubChem by National Center for Advancing Translational Sciences (NCATS).
Most compounds without a hit are left out; they make up all but 21% or so of the library.
Pf growth 96h: inhibits malaria parasite growth, 96 h. P. falciparum luciferase reporter growth, 96 h. Potency, µM (highest dose often 28.7 µM), without a hit: at the top dose activity change, negative = inhibition, actives largely listed as inhibitors. actives 6.9% (n = 320,000). AID 504834; also: potency is read from the fitted curve at half-maximal effect; % is scaled to controls: 0 for no effect and ±100 for the full control effect
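P. falciparum expressing integrated firefly luciferase, in erythrocytes at 2% hematocrit, 0.05% parasitemia, incubated with compounds 96 h at 37 C, 5% CO2. Growth inhibition read as loss of luminescence; two-generation exposure targets delayed-death apicoplast inhibitors.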
AMA1 RON2 block: inhibitors of Plasmodium falciparum AMA1-RON2 interaction; AlphaScreen AMA1-biotinylated RON2 peptide binding; actives 0.2% (n = 360,000); AID 720542; Potency, µM (highest dose often 58.2 µM), without a hit: at the highest dose activity change, negative = inhibition, usual class: inhibitors;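 also: potency is read from the fitted curve at half-maximal effect; 0% = vehicle wells and -100% = peptide control; nearly all actives have a fitted effect of over 45% in size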
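AMA1 (3D7) with his tag at 25 nM final met compounds first, then biotinylated RON2 peptide at 25 nM; detection used donor plus acceptor beads, 10 µg/mL apiece, read by AlphaScreen after 30 min at room temperature.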
HCV inh: blocks hepatitis C virus; actives 3.4% (n = 340,000); Huh7.5.1 HCVcc-Cre infection, luciferase reporter, 44 h; Potency, µM (highest dose often 41.8 µM), for inactives: top-dose activity change, negative = inhibition, hits mostly inhibitors; also: potency is read from the fitted curve at half-maximal effect; % is scaled to controls: 0 for no effect and ±100 for the full control effect
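Reporter virus HCVcc-Cre (~0.5 moi) infects cells exposed to compound; seeding density 1,000 cells/well with 4 h settling beforehand. Luminescence, 15 sec read, taken 44 h post-infection following a 15 min RT substrate incubation.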
Shiga toxin inh: Shiga toxin inhibition | Vero cells, Shiga toxin protein synthesis inhibition reporter | inhibition, % at 38.7 µM | actives 9.2% (n = 290,000) | AID 2315; in the data active = inhibition mostly above about 28%, no sharp cut-off; inactive = mostly below about 43%; also: 0% is about no effect
Cycloheximide cs: counter-screen hit for Shiga toxin inhibitors, cycloheximide; max response, %; cell reporter, cycloheximide protein synthesis inhibition counterscreen; AID 2314; actives 12% (n = 300,000); in the data active = max response mostly above about 13%, no sharp cut-off; inactive = mostly below about 14%; also: read at 38.3 µM for the half of the compounds with a filed dose; 0% is about no effect
Pf growth 48h: P. falciparum growth inhibition at 48 hours (one generation); P. falciparum luciferase growth in erythrocytes, 48 h; actives 5.9% (n = 310,000); AID 504832; Potency, µM (series often up to 28.7 µM), inactives show at the top dose activity change, negative = inhibition, hits mostly inhibitors; also: potency is read from the fitted curve at half-maximal effect; % is scaled to controls: 0 for no effect and ±100 for the full control effect
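Parasite viability was followed by luminescence of a genomically integrated firefly luciferase. Cultures held 0.1% parasitemia at 2% hematocrit (final), incubated under 5% CO2 at 37 C.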
* hit, by the source's call; ? = inconclusive; . = not tested or not shown; [ ] = remark or other dose. Unless noted, calls follow the shape of the dose curve; as a rule, active = well fitted curve in the direction sought with a large enough effect; inconclusive = small, poorly fitted or top-dose-only effect, or another doubt; inactive = no such curve, though single readings can be large; an effect the other way counts as inactive or inconclusive.

SMILES	Pf growth 96h	AMA1 RON2 block	HCV inh	Shiga toxin inh	Cycloheximide cs	Pf growth 48h
O=C(/C=C/c1ccc(-c2ccccc2[N+](=O)[O-])o1)c1ccc(F)cc1	6.2%	?	?	63.6*	42.8*	6.6%
COc1ccccc1CCNC(=O)C1(C)CC1(Cl)Cl (stereo not drawn)	-3.0%	-2.6%	-17.7%	26.0	14.5*	2.1%
Cc1c(OCC(=O)NCCCN2CCCC2=O)ccc2c3c(c(=O)oc12)CCCC3	18.5µM*	4.2%	7.0%	-3.6	0.3	?
O=c1cc(-c2ccccc2)oc2cc(O)c(O)c(O)c12	.	-17.2%	-18.7%	.	.	.
COCC(=O)n1nc(-c2ccccc2)nc1NCc1ccc(F)cc1	.	-1.7%	10.6%	47.2*	14.8	?
CC(C)[C@H](NC(=O)c1ccccc1)C(=O)OCC(=O)Nc1ncc(Cl)cc1Cl	.	-5.5%	-8.9%	.	.	.
C(=C\c1ccc(/C=C/c2ccccc2)nn1)/c1ccccc1	-2.4%	.	.	-2.3	2.2	3.2%
CCOc1cc(S(=O)(=O)N2CC=C(c3ccc(F)cc3)CC2)c(OCC)cc1-n1cnnn1	?	7.9%	-15.8%	-8.0	1.7	7.38µM*
COCOCCn1cc(CN2CCS(=O)(=O)N(Cc3ccc(-c4ccc(Cl)nc4)cc3)C(C(C)C)C2=O)nn1 (stereo not drawn)	.	5.9%	.	.	.	.
O=C(Nc1ccc2c(c1)CCC2)Nc1ccccc1Cl	?	-0.7%	?	154.9*	57.0*	95.7%
CCOC(=O)N1CCN(C(=O)c2ccc(Cl)nc2)CC1	-13.4%	-5.0%	2.2%	4.6	0.1	-0.2%
Cc1cc([N+](=O)[O-])nn1CC(=O)NCc1ccc(Cl)cc1	-18.3%	0.1%	8.9%	13.6	-1.2	-7.7%
O=C(O)c1csc(N/N=C/c2ccc(Br)cc2)n1	?	84.4%	16.0%	12.8	15.8	31.0%
Cc1c(O)c(CN2CCCC2)cc2c3c(c(=O)oc12)CCC3	?	0.9%	?	-16.7	4.0	3.29µM*
COc1ccc(C(=O)NCCc2cccc(Cl)c2)cc1OC1CCN(C(C)=O)CC1	?	-2.5%	20.6%	4.5	10.8	?
COc1ccc(N2CCN(C(=O)c3ccc4nc(N5CCCCC5)sc4c3)CC2)cc1	4.9%	-0.1%	8.6%	44.0*	52.8*	18.0%
COCCN(C(=O)COC(=O)CCC(=O)c1cccs1)c1c(N)n(Cc2ccccc2)c(=O)[nH]c1=O	51.2%	-1.6%	6.6%	.	.	32.4%
Cc1ccc(N=Cc2c(C)[nH]n(-c3nc4ccccc4[nH]3)c2=O)cc1	3.8%	23.7%[11.6 µM]	4.1%	0.7	5.2	-29.4%
CC1(C)CC(=O)C=C(c2n[nH]nc2C2CC2)C1	.	-3.1%	.	.	.	.
COc1ccc(-n2ncc3c2CC(C)(C)CC3NC(=O)c2cn[nH]c2)cc1 (stereo not drawn)	-21.0%	0.8%	26.6%	-14.1	0.9	3.9%
CN(C)S(=O)(=O)c1ccc(-c2csc(N/N=C/c3ccco3)n2)cc1	-22.1%	4.8%	?	29.1	19.4	?
O=C(NNC(=O)c1cccc2ccccc12)c1ccc(Cl)c(Cl)c1	.	39.1%	?	.	.	.
CCn1cc(Br)c(C(=O)Nc2ccc(F)c(Cl)c2)n1	4.3%	-2.2%	-14.0%	73.4*	53.5*	104.4%
CC(=O)OC(C)[C@H]1CC[C@H]2[C@@H]3CC[C@H]4C[C@@H](OC(C)=O)CC[C@]4(C)C3=CC[C@]12C (stereo partly drawn)	57.4%	7.4%	10.6%	.	.	?
CCOc1cc(S(=O)(=O)NCCc2ccccc2C)c(OCC)cc1-n1cnnn1	?	-0.7%	?	-0.1	-2.7	?
SMILES	Pf growth 96h	AMA1 RON2 block	HCV inh	Shiga toxin inh	Cycloheximide cs	Pf growth 48h
CCSc1nc2sc3c(c2c(=O)n1-c1ccccc1)CCN(C)C3	81.6%	-9.0%	?	.	-0.7	3.29µM*
CN(c1ccccc1)S(=O)(=O)c1nnc(NC(=O)c2ccco2)s1	3.7µM*	-2.7%	19.4%	-6.4	-3.4	-7.6%
COc1cccc(C(=O)NCCSc2ccc(F)cc2)c1	98.8%	-4.2%	1.9%	57.2*	38.8*	153.9%
NC(=O)c1ccc(Oc2ccc3ccc(=O)oc3c2)c([N+](=O)[O-])c1	-0.3%	-0.3%	4.7%	-15.2	-1.1	5.2%
O/N=C(\c1ccccc1)C(O)c1ccccc1 (stereo not drawn)	-17.9%	34.4%	15.5%	-2.3	7.8	-15.0%
C=Cn1ccnc1P(=S)(c1ccn(C)c1)c1nccn1C=C	7.38µM*	8.5%	12.2%	17.0	-3.8	-1.0%
Cc1ccc(S(=O)(=O)N2CCN(C(=O)CC(C)n3cncn3)CC2)cc1C (stereo not drawn)	10.2%	0.9%	21.9%	-9.6	-4.3	9.6%
CCOC(=O)N1CCN(C(=O)COc2ccc3c(c2)C(=O)CC(C)(C)O3)CC1	25.0%	0.0%	14.2%	-5.6	-3.0	?
COC(=O)C1=C(C)NC2=C(C(=O)CCC2)C1c1ccc(-c2ccsc2C(=O)OC)o1 (stereo not drawn)	11.7µM*	-1.5%	-9.2%	-4.1	5.6	?
CC(=O)C1=C(c2ccccc2)NC(=O)NC1c1cccs1 (stereo not drawn)	?	2.1%	0.4%	1.1	1.0	27.8%
Cc1sc(N/N=C/c2cccnc2)nc1-c1ccccc1	?	13.1%	?	48.4*	25.3*	9.28µM*
Cc1ccc(C(C(=O)NCC2CCCO2)N(C(=O)c2snc(C(N)=O)c2N)c2ccc(F)cc2)o1 (stereo not drawn)	?	-2.7%	-12.1%	-7.1	1.0	?
COCCn1c(=O)[nH]c2cc(C(=O)NCCCN3CCN(c4ccc(F)cc4)CC3)ccc2c1=O	?	5.2%	10µM*	-2.6	-1.6	8.1%
Cc1cc(-c2onc3ccc(Cl)cc23)ccc1O	14.9%	-5.1%	?	49.6*	27.1*	-11.3%
CCC(CO)Oc1cc(NCc2ccc(C)cc2)c2ncn(C(C)C)c2c1 (stereo not drawn)	.	-1.9%	?	.	.	.
COc1nc(-c2ccc(Cl)cc2)ccc1-c1noc(-c2ccco2)n1	?	-4.5%	-3.6%	25.9	-1.8	2.5%
O=c1[nH]cnc2c1ncn2[C@@H]1O[C@H](COS(=O)(=O)O)[C@@H](O)[C@H]1O	.	8.5%	3.9%	.	.	.
Cc1ccc(-n2ncc3c2CCCC3NC(=O)CCCN2CCCC2=O)cc1C (stereo not drawn)	4.65µM*	-9.7%	10.1%	1.5	7.9	?
CC(C)Cn1c(=S)[nH]c2ccccc2c1=O	-21.4%	93.6%	?	-1.7	3.7	?
CCOC(=O)c1ccc(NC(=O)c2nn(CC)cc2Br)cc1	33.5%	-1.8%	?	52.8*	35.4*	-15.6%
Cc1c(O)c(CN2CCCC2)cc2c1oc(=O)c1ccccc12	6.4%	5.0%	?	-3.3	-1.5	1.47µM*
COc1cccc(/C=C2\NC(=O)NC2=O)c1O	0.928µM*	-8.5%	10.9%	40.6*	24.3	75.7%
CCc1ccc2c(c1)cc(CN(C(=S)Nc1ccccc1C)C1CC1)c1nnnn12	?	-13.7%	-7.8%	6.0	-1.4	3.29µM*
